This is an account of results in PubChem BioAssay AID1851 (National Center for Advancing Translational Sciences (NCATS), 2009).

The AC50 is the concentration giving half of the maximal activity seen.

Among all 16,000 compounds or so, about 5,100 (32%) were called active. Not shown: some 25% with an inconclusive outcome. The list shows a part of the results. Values without a mark were called inactive. Calls follow the shape of the dose curve; as a rule, active = well fitted curve in the direction sought with a large enough effect; inconclusive = small, poorly fitted or top-dose-only effect, or effect the other way; inactive = no such curve, though single readings can be large or run the other way.
% is scaled to controls: 0 for no effect and ±100 for the full control effect.

Chain of Cytochrome P450 3A4 (Homo sapiens) (P08684 whole entry, looked up): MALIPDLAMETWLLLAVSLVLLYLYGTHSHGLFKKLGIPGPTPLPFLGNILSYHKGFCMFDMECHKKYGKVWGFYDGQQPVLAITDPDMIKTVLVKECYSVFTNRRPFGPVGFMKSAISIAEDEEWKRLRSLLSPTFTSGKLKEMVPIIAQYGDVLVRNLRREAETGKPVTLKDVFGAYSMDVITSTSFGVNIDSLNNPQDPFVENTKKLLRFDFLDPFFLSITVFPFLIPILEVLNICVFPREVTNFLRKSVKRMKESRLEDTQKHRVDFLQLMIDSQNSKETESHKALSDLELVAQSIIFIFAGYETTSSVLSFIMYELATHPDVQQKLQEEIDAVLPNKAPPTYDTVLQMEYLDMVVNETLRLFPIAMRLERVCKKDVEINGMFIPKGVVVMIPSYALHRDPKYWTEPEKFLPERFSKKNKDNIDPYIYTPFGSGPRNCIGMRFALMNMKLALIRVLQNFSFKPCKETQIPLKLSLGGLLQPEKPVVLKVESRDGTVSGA

The experiment has as its target Cytochrome P450 3A4 (Homo sapiens) (UniProt P08684). Put plainly: Cytochrome panel assay with activity outcomes. The following applies: recombinant CYP, pro-luciferin dealkylation, luminescence, p450-cyp3a4; series mostly up to 57.1 µM.
For `Cc1cccc(NC(=O)CSc2nc3ccccc3c3nc(CCc4c(C)n[nH]c4C)nn23)c1`, the AC50 was 3.55 µM (active).

Consider `COc1ccc2[nH]cc(CCNc3ncncc3-c3ccc(N(C)C)cc3)c2c1`, for which the AC50 is 0.501 µM (active).

As for `Cc1ccc(N(CC(N)=O)C2SC(=O)N(Cc3cccc(C(=O)O)c3)C2=O)cc1` (centres undefined), the AC50 entry is “inactive”.

Take `C=C1C(=O)C=C2CN(C(=O)c3ccccc3)[C@@](Cc3ccc(OC)cc3)(C(=O)OC)[C@@H]12`: the AC50 is 1.58 µM (active).

`COc1ccc(CCC(C)NC2C3CC4CC(C3)CC2C4)cc1` (centres undefined): the activity, negative = inhibition is -2.79% [at 2.29 µM].

As for `CN(Cc1ccco1)c1ncncc1-c1cccc(NS(C)(=O)=O)c1`, the AC50 was 0.794 µM (active).

In the case of `COc1ccc2[nH]cc(CCNc3cc(-c4cccc(C#N)c4)ncn3)c2c1`, the AC50 is 3.98 µM (active).

`Cn1cccc1CC(=O)N/N=C\c1cccs1`: the activity, negative = inhibition is 3.8% [at 2.29 µM].

In the case of `CCc1ccc(CN(C(=O)c2cc3ccccc3oc2=O)C2CCS(=O)(=O)C2)cc1` (centres undefined), the AC50 is 14.1 µM (active).

On to `CCC(c1nnnn1CC1CCCO1)N(CCN1CCOCC1)Cc1cc2cc(C)ccc2[nH]c1=O` (centres undefined), for which the AC50 is 15.8 µM (active).

With `CCOC(=O)c1c(NC(=S)NC(=O)c2cnn(CC)c2)sc2c1CCC(C)C2` (centres undefined), the AC50 result is “inactive”.

As to `CC(C)=CCc1c(C)nc2ccccc2c1C(=O)O`, the AC50 result is “inactive”.

In the case of `NCC[C@H]1CCC[C@H](CCN)N1`, the AC50 entry is “inactive”.

In the case of `Cc1cc(N2C(=O)C(O)=C(C(=O)c3ccco3)C2c2ccc(O)cc2)no1` (centres undefined), the AC50 result was “inactive”.

For the compound `Cc1cccc(NC(=O)CSc2nnc(-c3ccco3)c(-c3ccco3)n2)c1C`, the AC50 was 15.8 µM (active).

Consider `O=C(CSc1ccccc1)Nc1ccc(N2CCN(c3ccccc3)CC2)c(F)c1`, for which the activity, negative = inhibition was -8.27% [at 11.4 µM].

Take `c1ccc2c(N3CCOCC3)nc(-c3ccoc3)nc2c1`: the AC50 is 6.31 µM (active).

Regarding `c1ccc2c3c([nH]c2c1)[C@@H]1[C@H]2CC[C@H]([C@H]4CCCN[C@H]42)N1CC3`, the activity, negative = inhibition was -11.2% [at 25.6 µM].

For `COC(=O)[C@@]1(Cc2ccc(F)cc2)[C@H]2c3cc(C(=O)N(C)C)n(Cc4c(CO)[nH]cc(C)c4=O)c3C[C@H]2CN1C(=O)c1ccccc1`, the AC50 was 1.58 µM (active).

Regarding `Cc1ccc(OCCNC(=O)c2cncc(Br)c2)cc1C`, the AC50 was 7.08 µM (active).

Consider `COc1ccccc1-c1ccc2ncnc(N(C)C)c2c1`, for which the AC50 is 5.01 µM (active).

With `O=C(O)Cn1ccnc1[N+](=O)[O-]`, the activity, negative = inhibition is 1.73% [at 11.4 µM].

Regarding `CCOC(=O)c1nnn(-c2nc(OC)nc(N3CCCCC3)n2)c1-c1ccccc1`, the AC50 was 15.8 µM (active).

On to `CCOC(=O)N1CCN(c2c(-c3ccccc3)c3cc(Cl)ccc3[nH]c2=O)CC1`, for which the AC50 entry is “inactive”.

As for `NC(=O)/C(=N\OC(=O)c1ccco1)c1nc(-c2ccc(Br)cc2)cs1`, the AC50 entry was “inactive”.

For `COc1cc(OC)cc(C(=O)NC(=S)NCCc2ccccc2)c1`, the AC50 is 3.98 µM (active).

Take `C[C@@H](CCc1ccccc1)NC[C@H](O)c1ccc(O)c(C(N)=O)c1`: the AC50 entry is “inactive”.

In the case of `CC(C)(C)Cn1nc(-c2ccc(Cl)cc2)c2c(N)ncnc21`, the AC50 entry is “inactive”.

As to `COc1ccc(CNc2ccnc(-c3ccccc3OC)n2)c(OC)c1`, the AC50 was 6.31 µM (active).
